# Assay outcomes as filed in PubChem.
# Only some compounds are listed: those with a hit (about 2.9% of all), similar ones and a draw of the others.
# KLK7 zymogen act: activates the human kallikrein-7 zymogen; P49862; purified proKLK7, EDANS-DABCYL substrate fluorescence; 100% is mature enzyme control, 0% vehicle; activation, % at 7 µM; 370,000 tested, 0.9% active; AID 652039;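 active = activation above the mean of all tested compounds plus 3 SD, computed per campaign excluding outliers beyond control limits, cut at about 13% in these data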
# ADAM10 inh: inhibits human ADAM10; 370,000 tested, 0.62% active; recombinant ADAM10, EDANS/DABCYL FRET peptide cleavage, 3 h; inhibition, % at 7 µM; O14672;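 active = inhibition above a per-campaign cutoff equal to the mean of compounds falling between control-based bounds plus 3 SD, cut at about 20% in these data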;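 also: 0% = DMSO wells while the 100% control is not disclosed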
# Target sequence (O14672 214-748 limits assumed): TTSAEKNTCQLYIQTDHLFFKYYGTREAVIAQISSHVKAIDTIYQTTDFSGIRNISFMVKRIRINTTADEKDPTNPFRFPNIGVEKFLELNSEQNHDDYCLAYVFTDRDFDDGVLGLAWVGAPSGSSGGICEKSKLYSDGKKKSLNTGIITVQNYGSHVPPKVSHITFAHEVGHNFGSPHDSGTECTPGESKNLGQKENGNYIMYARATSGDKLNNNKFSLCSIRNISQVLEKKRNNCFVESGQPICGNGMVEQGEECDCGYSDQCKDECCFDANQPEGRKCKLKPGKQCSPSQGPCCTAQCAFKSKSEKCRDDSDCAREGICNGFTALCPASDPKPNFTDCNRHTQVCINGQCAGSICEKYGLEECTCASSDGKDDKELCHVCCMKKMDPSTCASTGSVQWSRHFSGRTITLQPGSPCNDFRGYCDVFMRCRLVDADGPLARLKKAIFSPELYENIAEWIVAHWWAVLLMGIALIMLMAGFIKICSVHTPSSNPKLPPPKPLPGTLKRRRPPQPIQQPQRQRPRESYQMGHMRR
# ADAM17 inh: ADAM17 inhibition, QFRET primary screen; inhibition, % at 6.95 µM; recombinant ADAM17, EDANS/DABCYL FRET peptide cleavage; AID 720648; 370,000 tested, 0.83% active; P78536;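 active = inhibition above the mean of compounds lying between control limits plus 3 SD, set per campaign, cut at about 8.5% in these data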;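 also: 0% = DMSO-only wells as the low control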
# PLCg1 inh: blocks human PLC-gamma1 enzyme activity; purified PLC-gamma1, fluorogenic substrate, fluorescence; 370,000 tested, 0.84% active; inhibition, % at 12.2 µM; P19174; in the data active = inhibition above about 9.5%
# PLC-beta3 inh: blocks human PLC-beta3 enzyme activity; Q01970; Purified PLC-beta3, fluorogenic substrate, fluorescence; inhibition, % at 12.2 µM; 370,000 tested, 0.18% active; AID 720704; in the data active = inhibition above about 11%;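 also: 0% = median of compound wells on plate and 100% = full blocker control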
# ADAM10 ctr: inhibits human ADAM10 in ADAM17 exosite counter-screen; inhibition, % at 6.95 µM; shares compounds with ADAM17 inh; recombinant ADAM10, EDANS/DABCYL FRET peptide cleavage, 3 h; AID 743256; 2,900 tested, 47% active;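 active = mean inhibition over the triplicate runs exceeds the activity threshold set in the earlier primary screen, cut at about 20% in these data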;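 also: 0% = DMSO wells and 100% = marimastat wells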
# ADAM17 confirm: confirmation of inhibitors of human ADAM17; recombinant ADAM17, EDANS/DABCYL QFRET peptide cleavage; 2,900 tested, 65% active; inhibition, % at 6.95 µM; AID 743257; shares compounds with ADAM17 inh;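 active = mean inhibition across replicates above the hit cutoff set in the primary screen, cut at about 8.5% in these data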;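 also: 0% = DMSO wells and 100% = marimastat wells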
# Active calls of the source: *; i = inactive; x = no result given.
SMILES,KLK7 zymogen act,ADAM10 inh,ADAM17 inh,PLCg1 inh,PLC-beta3 inh,ADAM10 ctr,ADAM17 confirm
C[C@H]1CN([C@@H](C)CO)C(=O)c2cc(NC(=O)C3CCCCC3)ccc2O[C@H]1CN(C)Cc1ccc(-c2ccccc2)cc1,0,16,11*,0,5,32*,18*
Cc1cc(C([O-])=C(C(=S)Nc2ccccc2)[n+]2ccccc2)c(C)n1-c1ccccc1,-1,-22,-4,-18,-30,x,x
C#CCN(C[C@H]1[C@H](OC(=O)Nc2cccs2)[C@H](OC(=O)Nc2cccs2)CN(C(=O)OC(C)C)N1C(=O)OC(C)C)S(=O)(=O)c1ccc(C)cc1,0,10,12*,4,2,33*,19*
O=C(COC(=O)c1ccco1)Nc1ccc2c(c1)OCO2,0,2,9.6*,6,-1,-10,-6
Cc1c(NC(=O)c2cccc(NC(=O)c3ccco3)c2)cccc1C(=O)O,0,6,9.0*,6,6,-7,-1
Cc1nc(C)c(-c2nnc(-c3ccc(C(C)(C)C)cc3)o2)cc1C(=O)NN,0,13,10*,4,4,2,5
Cc1ccc(S(=O)(=O)N(C)c2ccc(OCC(=O)OCc3cccc(Br)c3)cc2)cc1,0,16,9.1*,0,-5,25*,16*
C=CCNC(=S)NNC(=O)CSc1nc2ccccc2s1,0,5,11*,0,-3,0,5
Cc1ccc(C(=O)N2CCN(c3ccc([N+](=O)[O-])c(NCc4ccco4)c3)CC2)cc1,0,17,7,9,3,x,x
CCC(c1nc2ccccc2[nH]1)n1c(-c2ccc3cc[nH]c3c2)nc2ccccc21 (stereo not drawn),-2,-311,-73,-41,-57,x,x
CCOC(=O)N1CCN(C(=O)c2cc(-c3ccc(OCC)cc3)nc3ccccc23)CC1,-24,-422,-139,i,i,x,x
COc1ccc(Cl)cc1NC(=O)CN(C)C(=O)CSc1ccc2c(c1)OCCO2,0,5,8.9*,3,-3,25*,15*
Nc1[nH]c(C(=O)c2ccccc2)c(-c2cc(F)ccc2Br)c1C(=O)NCCc1c[nH]c2ccccc12,0,13,10*,-15,-20,26*,16*
CCC(C(=O)NCc1ccccc1)n1c(-c2cccs2)nc2ccccc21 (stereo not drawn),0,-92,-24,-9,-10,x,x
OCOCCCn1c(C2CCCN2c2nc(-c3ccc(F)cc3)cs2)nc2cc(Cl)c(N3CCCCC3)cc21 (stereo not drawn),-1,15,10*,-3,-8,16,8.7*
Cc1ccccc1N(C)C(=O)C1CCCN1S(=O)(=O)c1cccc2cccnc12 (stereo not drawn),-1,-6,3,-1,1,x,x
O=C1C(Cl)=C(Nc2ccccc2O)C(=O)N1c1ccccc1,1,3,-6,0,-6,x,x
COC(=O)C1=C(C)N(C)C(=NCc2ccc(C(F)(F)F)cc2)NC1c1ccc(Cl)cc1 (stereo not drawn),0,-2,-1,5,6,x,x
COc1ccc(S(=O)(=O)NC(=O)C2(C)CCN2C(=O)COc2ccc(Cl)cc2)cc1OC (stereo not drawn),0,-5,4,1,3,x,x
CCCCCN1CCCCC(NC(=O)c2ccc(F)cc2)C1=O (stereo not drawn),0,0,-2,2,2,x,x
COc1cccc(CNS(=O)(=O)c2cc3c(cc2Br)CC(C)N3C(C)=O)c1 (stereo not drawn),0,-1,0,1,4,x,x
COC(=O)c1cccc(N(C(=O)CNC(=O)c2ccco2)C(C(=O)NC2CCCC2)c2ccco2)c1 (stereo not drawn),0,3,8.8*,3,8,-3,2
Cc1ccc(NC(=O)N(Cc2ccco2)Cc2cc3cc(C)cc(C)c3nc2Cl)cc1,0,2,-5,-1,2,x,x
CN(c1ccc(C(=O)Nc2ccc3c(c2)OCCO3)cc1)S(C)(=O)=O,0,10,9.4*,6,6,1,2
